From PubChem BioAssay (NCI)
Compounds without any hit were thinned out: in the full panel of roughly 79,000, 15% have a hit. Unmarked numbers belong to inactive results. No stated cut-off is given here; in the data, active means growth inhibition above about 70%; inactive means the rest.

Experiment: NCI Yeast Anticancer Drug Screen. Data for the mlh1 rad18 strain (AID 175)
Conditions: S. cerevisiae mlh1 rad18 strain growth inhibition; at 50.0 µM; stronger effect = higher value
Summary of the method: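 Inhibition values reflect reduced growth of mutant yeast versus vehicle-treated controls following compound exposure; the mutations affect DNA damage repair.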

Compared with `CCCn1c(C)nc2c(N)cc(C)cc21`, `CCN(CC)CCSc1cc(C)c2ccc(N)nc2n1` is lower in growth inhibition: -0.8% for the first, -1.1% for the second.

Going from `CCOC(=O)Nc1cccc(Cl)c1` to `CCOC(=O)Cc1cccnc1N`, the growth inhibition falls from 22.1% to -2.25%.

Going from `CCC[CH2][Ge]([CH2]CCC)([CH2]CCC)[n]1ccc2ccccc21` to `N#Cc1cn(Cc2ccccc2)c2ccccc2c1=O`, the growth inhibition falls from 44.7% to 1.15%.

Going from `CC(C)C(C(=O)O)N(CC1(O)OCC(O)C(O)C1O)N=O` (stereo not given) to `CC(CN(C)C)C(=O)c1ccccc1C(=O)O` (stereo not given), the growth inhibition falls from -12.9% to -16.7%.

Going from `COc1ccc(C2(C)OCCCC2([NH-])C[NH-])cc1.[Cl][Pt+2][Cl]` (stereo not given) to `CC(C)c1ccc(C(=O)OCCBr)cc1`, the growth inhibition falls from 9.45% to 1.25%.

Compared with `CCCC#CCN(C(C)C)C(C)C`, `CCCC(=O)C(C)(C)C` is higher in growth inhibition: -7.85% for the first, 6.75% for the second.

Going from `Cc1ccc(SCC(CF)OCn2cc(F)c(=O)[nH]c2=O)cc1` (stereo not given) to `COc1ccc(NC(=O)C(=O)Cc2nc3ccc([N+](=O)[O-])cc3[nH]c2=O)c(OC)c1`, the growth inhibition rises from -8.05% to 22.6%.

Compared with `Nc1nc(Cc2ccccc2)c(-c2ccccc2)c(-c2nc(N)nc(Cc3ccccc3)c2-c2ccccc2)n1`, `O=C1Oc2ccccc2C(=O)Oc2ccccc2C(=O)Oc2ccccc2C(=O)Oc2ccccc21` is lower in growth inhibition: 7.85% for the first, -29.6% for the second.

First: O=C1OI(=O)(O)c2ccccc21 (stereo not given)
Second: OCc1ccccc1O
The growth inhibition of the first is lower: 2.5% for the first, 11.2% for the second.

First: O=C(COc1ccccc1)OC1CCCCC1C1CCCCC1 (stereo not given)
Second: c1ccc(N=C2CCCCCC2)cc1
The growth inhibition of the first is higher: 14.2% for the first, -6.7% for the second.

First: O=C(O)c1ccc2sc3ccccc3c(=O)c2c1
Second: O=c1oc2ccccc2c2ccccc12
The growth inhibition of the first is higher: 39% for the first, -7.8% for the second.

Compared with `COc1ccccc1NC(=O)C(/C=N/C(N)=S)=C(\C)O`, `CN(C)S(=O)(=O)C(C(N)=O)c1ccccc1` (stereo not given) is higher in growth inhibition: -14.4% for the first, 10.4% for the second.

Compared with `CCOC(=O)N[C@@H]1C(CC(=O)OC)O[C@H]2OC(C)(C)O[C@H]21` (stereo not given in full), `COC(=O)CCc1cc(=O)oc2c3c(cc(OC)c12)OC1OC(=O)CC31` (stereo not given) is lower in growth inhibition: 6.25% for the first, -7.25% for the second.

First: CN1CCN(C(=O)/C(=C/c2ccccc2)NC(=O)c2ccccc2)CC1
Second: O=C1/C(=C/c2ccccc2)CCCC/C1=C\c1ccccc1
The growth inhibition of the first is lower: 8.1% for the first, 15.9% for the second.

Going from `CC(c1ccccc1)C(C)c1ccccc1` (stereo not given) to `NC(CSC(c1ccccc1)(c1ccccc1)c1ccc(C(=O)O)cc1)C(=O)O` (stereo not given), the growth inhibition rises from -8.65% to 9.85%.

Compared with `C=CC(=O)OCCOCCOC`, `Cc1n(CC(=O)c2ccccc2)nc2sc(N)n[n+]12` is lower in growth inhibition: -14.4% for the first, -20.9% for the second.

First: CS(=O)(=O)CCC(Nc1ccc([N+](=O)[O-])cc1[N+](=O)[O-])C(=O)O (stereo not given)
Second: O=[N+]([O-])c1cc(C(F)(F)F)ccc1F
The growth inhibition of the first is lower: -11.7% for the first, -0.15% for the second.

Going from `Brc1cc(Br)c2c(c1)CN(C1CCCCC1)CO2` (tested in a mixture with another compound) to `CN1CCCC2[C@@H]3CCC4=C(O)C(=O)CC[C@]4(C)C3CC[C@@]21C` (stereo not given in full), the growth inhibition rises from -7.45% to 18.4%.

Compared with `O=C1C2C3(CCl)C1C23CCl` (stereo not given), `O=C(CC(=O)N(C(=O)/C=C\c1ccccc1)c1ccc(Cl)cc1)N1N=C(c2ccccc2)C(N=Nc2cccc([N+](=O)[O-])c2)C1=O` (stereo not given) is lower in growth inhibition: 40.6% for the first, 5.5% for the second.

Going from `c1ccc(B2OCC(C3OB(c4ccccc4)OC4COB(c5ccccc5)OC43)O2)cc1` (stereo not given) to `COc1ccc(/C=C2/SC(=Nc3ccccc3)N(NC(=O)Cc3ccccc3)C2=O)cc1`, the growth inhibition falls from 23.6% to -22.2%.
